Structures are written as SMILES. The panel holds about 83,000 compounds, 20% with a hit somewhere; the sample as a whole holds those more often.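 Single-concentration screen, 48 h exposure, 96-well plates. Endpoint: percent growth. Below 10 = active.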 A number with no mark means an inactive call. Calls of active or inactive are those of the source.

Data on 14 compounds can be found in PubChem BioAssay (NCI).

Test systems include HCT-15 colon; HT29 colon; SNB-75 CNS; SNB-19 CNS; U251 CNS; PC-3 prostate; SK-MEL-5 melanoma; LOX IMVI melanoma; SK-MEL-28 melanoma; UACC-62 melanoma.
Common to all, as to experiment: NCI-60 one-dose screen, 48 h (100 = growth as untreated, 0 = no growth, -100 = all killed)
Holding throughout (details): 10 µM unless noted

Take `O=C1Nc2ccccc2/C1=C/c1cn(CCCn2c3ccccc3c(=O)c3ccccc32)c2ccccc12`: the growth in the assay on HCT-15 colon was 82.3%; with HT29 colon it was 91.8%; in the assay with SNB-75 CNS, 69.7%; with SNB-19 CNS, 98.2%; in the assay on U251 CNS, 93.3%; in the assay on PC-3 prostate, 62.5%. Besides, the growth with SK-MEL-5 melanoma is 74.7%; with LOX IMVI melanoma, 86%; in the assay with SK-MEL-28 melanoma, 107%.

On to `COc1ccc(/C=C/C(=O)NCCO)cc1`, for which the growth was 98% in the assay on HCT-15 colon; 96.1% in the assay on HT29 colon; 80.7% with SNB-75 CNS; 111% in the assay with SNB-19 CNS; 94.8% in the assay on U251 CNS; 91.8% in the assay with PC-3 prostate. Moreover, the values for the growth with SK-MEL-5 melanoma, with LOX IMVI melanoma and with SK-MEL-28 melanoma were 101%, 95.9% and 104%, respectively.

For the compound `O=c1[nH]c2c3ccncc3cc(-c3cccc(Cl)c3)c2c2cnccc12`, the growth was 43.3% in the assay with HCT-15 colon; 28.1% with HT29 colon; -21.8% (active) in the assay on SNB-75 CNS; 75.7% in the assay on SNB-19 CNS; 13.4% in the assay on U251 CNS; 42.2% with PC-3 prostate. Moreover, the values for the growth in the assay with SK-MEL-5 melanoma and in the assay on SK-MEL-28 melanoma were 46.3% and 25%, respectively.

As for `Cn1c(=O)c2c(nc(N3CCCC3)n2C)n(C)c1=O`, the growth in the assay with HCT-15 colon was 103%; in the assay with HT29 colon it was 94.5%; in the assay on SNB-75 CNS, 89.9%; in the assay with SNB-19 CNS it was 106%; with U251 CNS, 87.5%; in the assay with PC-3 prostate it was 91.2%. For the same compound, the growth in the assay on SK-MEL-5 melanoma is 102%; in the assay with LOX IMVI melanoma, 96.5%; in the assay on SK-MEL-28 melanoma, 104%.

Regarding `COc1cc2ncnc(Nc3ccc(Oc4ccnc(C)c4)c(C)c3)c2cc1NC(=O)CC1CCSS1` (configuration not stated), the growth was -72.4% (active) with HCT-15 colon; -80.7% (active) in the assay on HT29 colon; -3.3% (active) in the assay on SNB-75 CNS; -32.2% (active) with SNB-19 CNS; -13.4% (active) with U251 CNS; -50.3% (active) with PC-3 prostate. For the same compound, the growth in the assay with SK-MEL-5 melanoma is -89.1% (active); in the assay on SK-MEL-28 melanoma, -66% (active).

Take `CCCCC/C(=C\c1ccccc1)C1OC(C)C(C)O1` (configuration not stated): the growth was 109% with HCT-15 colon; 81.3% in the assay with HT29 colon; 92.2% in the assay on SNB-75 CNS; 98.6% with SNB-19 CNS; 86.3% in the assay on U251 CNS; 69.6% in the assay with PC-3 prostate. Also, the values for the growth with SK-MEL-5 melanoma and in the assay on SK-MEL-28 melanoma were 92.8% and 106%, respectively.

Regarding `CCN1CCN(c2nc(C)cc(N(CCCNc3ccnc4cc(Cl)ccc34)Cc3ccco3)n2)CC1`, the growth was 17.9% in the assay with HCT-15 colon; 11.4% with HT29 colon; 66.8% in the assay with SNB-75 CNS; 73.1% in the assay with SNB-19 CNS; 42.2% in the assay on U251 CNS; 53.9% in the assay on PC-3 prostate. The growth was -37.8% (active) in the assay with SK-MEL-5 melanoma, 9.87% (active) in the assay with LOX IMVI melanoma and -63.7% (active) with SK-MEL-28 melanoma.

Regarding `O=C1c2cc3c(cc2-c2c1c1ccc(F)cc1c(=O)n2CCCN1CCOCC1)OCO3`, the growth is 72.5% with HCT-15 colon; 42% with HT29 colon; 53.9% in the assay with SNB-75 CNS; 39.1% with SNB-19 CNS; 14.2% with U251 CNS; 60% in the assay on PC-3 prostate. The results for the growth with UACC-62 melanoma, in the assay on LOX IMVI melanoma and in the assay with SK-MEL-28 melanoma were 13.3%, 8.74% (active) and 80.1%, respectively.

Turning to `COc1ccc(C(=O)c2ccc(C)cc2)c(OC)c1OC`, the growth in the assay on HCT-15 colon was 50.1%; with HT29 colon, 27%; in the assay on SNB-75 CNS it was 64.7%; with SNB-19 CNS, 79.4%; with U251 CNS, 60.9%; with PC-3 prostate it was 86.9%. Besides, the growth in the assay with UACC-62 melanoma was 67.6%; with LOX IMVI melanoma, 83.6%; with SK-MEL-28 melanoma, 85%.

As for `Clc1cc(Cl)cc(Nc2ccc3c(OCCCN4CCOCC4)cccc3n2)c1`, the growth in the assay with HCT-15 colon was -46.4% (active); in the assay on HT29 colon, -64.5% (active); with SNB-75 CNS it was 54.9%; with SNB-19 CNS, 31.7%; in the assay on U251 CNS it was 29.1%; in the assay on PC-3 prostate, 42%. The growth in the assay with UACC-62 melanoma was 14.7%; in the assay with LOX IMVI melanoma it was -85.4% (active); in the assay on SK-MEL-28 melanoma it was 65.6%.

Turning to `Oc1cccc2ccc(N/N=C/c3cc(CN4CCCCC4)c(O)c4ncccc34)nc12`, the growth with HCT-15 colon was 20.6%; in the assay with HT29 colon it was 14.7%; with SNB-75 CNS it was 27.4%; with SNB-19 CNS, 19.9%; in the assay with U251 CNS, -1.42% (active); with PC-3 prostate, 5.8% (active). The growth with UACC-62 melanoma was 8.94% (active); in the assay on LOX IMVI melanoma, -58.4% (active); with SK-MEL-28 melanoma it was 23%.

On to `COc1ccc(-c2cc(=O)oc3ccc(Cl)cc23)cc1F`, for which the growth in the assay on HCT-15 colon is 11.7%; with HT29 colon, -5.75% (active); in the assay with SNB-75 CNS it was 46%; with SNB-19 CNS it was 23.5%; with U251 CNS, 4.46% (active); in the assay on PC-3 prostate, 11%. In addition, the values for the growth with UACC-62 melanoma, with LOX IMVI melanoma and in the assay on SK-MEL-28 melanoma were 30.1%, 21.9% and 59.5%, respectively.

With `CCCCCCCN(CCCCCCC)C(=N)c1ccnc2ccccc12`, the growth in the assay with HCT-15 colon is -72.1% (active); in the assay with HT29 colon, -50.2% (active); in the assay on SNB-75 CNS, -68.3% (active); in the assay with SNB-19 CNS, -51.1% (active); in the assay on U251 CNS, -87.5% (active); with PC-3 prostate, -22.4% (active). The growth is -98.3% (active) with SK-MEL-5 melanoma and -74.1% (active) with SK-MEL-28 melanoma.

Turning to `COC(=O)CNc1nc(N(C)O)nc(N(C)O)n1`, the growth with HCT-15 colon is 30.4%; with HT29 colon, 41.7%; in the assay with SNB-75 CNS, 96.4%; in the assay on SNB-19 CNS it was 47.6%; with U251 CNS it was 36.5%; in the assay on PC-3 prostate it was 37.9%. In addition, the growth with UACC-62 melanoma is 42.9%; in the assay with LOX IMVI melanoma, 33.4%; with SK-MEL-28 melanoma, 42%.
